# According to ChEMBL document CHEMBL1201862, “PubChem BioAssay data set” (2004):
# Out of some 400,000 compounds screened, about 2,100 (0.53%) were called active. Not shown: some 14% with an inconclusive outcome. This is one part of a sample in which actives are shown more often than they occur. No rule for the calls is given here.
# Target: Ataxin-2 (Homo sapiens) (UniProt Q99700)
# Assay: qHTS for Inhibitors of ATXN expression.
# Assay type: functional
# Ataxin-2 (Homo sapiens), sequence (Q99700 whole entry): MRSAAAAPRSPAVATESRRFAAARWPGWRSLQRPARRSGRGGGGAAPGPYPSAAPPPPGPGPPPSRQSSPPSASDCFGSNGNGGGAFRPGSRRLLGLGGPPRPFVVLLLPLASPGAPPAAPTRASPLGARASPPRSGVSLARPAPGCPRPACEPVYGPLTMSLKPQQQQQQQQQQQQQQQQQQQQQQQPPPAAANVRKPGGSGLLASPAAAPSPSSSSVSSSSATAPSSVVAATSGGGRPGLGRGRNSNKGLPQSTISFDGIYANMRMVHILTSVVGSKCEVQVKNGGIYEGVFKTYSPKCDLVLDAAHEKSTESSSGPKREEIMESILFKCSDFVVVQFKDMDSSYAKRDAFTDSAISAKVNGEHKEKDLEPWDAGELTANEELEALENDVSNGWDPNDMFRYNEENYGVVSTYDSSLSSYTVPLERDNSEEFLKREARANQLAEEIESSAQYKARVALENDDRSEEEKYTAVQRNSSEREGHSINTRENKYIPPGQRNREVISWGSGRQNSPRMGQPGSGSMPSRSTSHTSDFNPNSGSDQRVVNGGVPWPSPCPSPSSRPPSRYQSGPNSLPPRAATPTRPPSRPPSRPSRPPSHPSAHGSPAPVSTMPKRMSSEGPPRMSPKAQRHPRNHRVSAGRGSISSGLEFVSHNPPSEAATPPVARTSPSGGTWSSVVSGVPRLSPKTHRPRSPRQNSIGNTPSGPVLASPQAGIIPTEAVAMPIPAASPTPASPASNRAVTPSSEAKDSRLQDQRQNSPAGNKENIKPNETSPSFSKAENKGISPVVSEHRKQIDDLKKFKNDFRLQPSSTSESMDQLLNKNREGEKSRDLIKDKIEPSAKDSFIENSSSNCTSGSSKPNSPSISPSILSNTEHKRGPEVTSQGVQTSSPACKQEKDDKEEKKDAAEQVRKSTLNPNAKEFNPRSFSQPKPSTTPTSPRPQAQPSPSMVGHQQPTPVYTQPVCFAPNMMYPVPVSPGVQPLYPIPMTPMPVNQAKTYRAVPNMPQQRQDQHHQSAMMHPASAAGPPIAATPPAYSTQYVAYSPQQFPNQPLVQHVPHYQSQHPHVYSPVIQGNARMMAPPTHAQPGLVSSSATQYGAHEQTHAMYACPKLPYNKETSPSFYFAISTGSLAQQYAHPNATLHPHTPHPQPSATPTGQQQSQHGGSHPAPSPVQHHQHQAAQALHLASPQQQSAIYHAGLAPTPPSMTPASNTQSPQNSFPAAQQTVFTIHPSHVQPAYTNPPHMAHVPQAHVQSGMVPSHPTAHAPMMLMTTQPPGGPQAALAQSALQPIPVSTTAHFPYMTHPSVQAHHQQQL
row,Structure (SMILES),Potency
1,Cc1c(O)ccc2c(CC(=O)N[C@@H](Cc3ccc(O)cc3)C(=O)O)cc(=O)oc12,inactive
2,COc1ccc(C[C@H]2CN3C(=NC[C@@H]3C(C)C)N2CCNC(=O)c2ccc(C)c(Br)c2)cc1,20 µM (active)
3,Cc1c(CCC(=O)NCCc2ccccc2)c(=O)oc2cc(O)ccc12,inactive
4,CC1CC(C)CN(CC(=O)N2CCOCC2)C1 (configuration not stated),inactive
5,COC(=O)Cc1c(C)c2c(O)cc(C)cc2oc1=O,inactive
6,COc1cccc(CN2CC(C(=O)N3CCSCC3)CCC2=O)c1 (configuration not stated),inactive
7,Nc1ccc(/C=C/C(=O)c2cccs2)cc1,inactive
8,C=C1CC(COc2cc(=O)oc3ccccc23)(c2ccccc2)OC1=O (configuration not stated),39.8 µM (active)
9,Cc1ccccc1C(=O)NNc1ncnc2c1cnn2C,inactive
10,Cc1ccc(Cl)c(NC(=O)CSc2nnc(O)n2C2CC2)c1Cl,inactive
11,C=CCn1c(=O)c(C#N)cc2c(=O)n3ccccc3nc21,inactive
12,CN(C)/C=N/c1nc2nccc(-c3ccccn3)n2n1,inactive
13,COc1ccc(CCNC(=O)CSc2cn(CCNC(=O)c3cccc(C(F)(F)F)c3)c3ccccc23)cc1OC,22.4 µM (active)
14,O=C1OCCN=C1/C=C(\O)c1ccc(Cl)cc1,inactive
15,O=C(/C=C/c1ccco1)Nc1ccc2nc3n(c(=O)c2c1)CCCC3,inactive
16,Cc1ccccc1NCc1ccc([N+](=O)[O-])s1,inactive

row,Structure (SMILES),Potency
1,Cc1ccnc(NC(=O)CCC(=O)N(CC(=O)NC2CCCCC2)C2CCCC2)c1,inactive
2,COc1ccc(-c2cc3ccc(O)c(CN4CCOCC4)c3oc2=O)cc1OC,inactive
3,CCCCCn1c(N2CCC(Cc3ccccc3)CC2)nc2c1c(=O)[nH]c(=O)n2C,28.2 µM (active)
4,CCN(C(=O)CSc1nc2n[nH]c(C)c2c(=N)n1-c1cccc(OC)c1)c1cccc(C)c1,22.4 µM (active)
5,Cc1cccc(OCC2Cn3c(nc4c3c(=O)[nH]c(=O)n4C)O2)c1 (configuration not stated),inactive
6,COc1cccc(-c2ccc3c(N)c(C(=O)NC4CC4)sc3n2)c1,inactive
7,CCN1C(=O)CC(C(C)C)N(C2CCCC2)c2nc(Nc3ccc(C(=O)NC4CCN(C)CC4)cc3OC)ncc21 (configuration not stated),22.4 µM (active)
8,Cc1cccc(N2C(=O)c3ccccc3C2=O)n1,inactive
9,Cc1nn(-c2ccccc2)nc1C(=O)NNC(=O)c1cccc2ccccc12,inactive
10,CCOC(=O)C1=C(C)c2ccccc2N(C(=O)OC)C1(C)C(=O)OCC (configuration not stated),35.5 µM (active)
11,COCC(=O)N1CCC(n2nccc2NC(=O)CCOc2ccccc2)CC1,inactive
12,COc1ccc(OC)c([N+]2=C3SCCCN3C(O)(c3ccccc3)C2)c1 (configuration not stated),inactive
13,O=C1Nc2ccc(S(=O)(=O)NCC3CCCO3)c3cccc1c23 (configuration not stated),inactive
14,COc1ccccc1NC(=O)Nc1nc(C(N)Cc2ccc(C(F)(F)F)cc2)cs1 (configuration not stated),39.8 µM (active)
15,Cc1ccc(-c2nc3ccc(C)cn3c2Cc2ccsc2)cc1,22.4 µM (active)
16,Cc1nc(SCc2ccccc2)nc2c1CCC2,inactive
